Compound activity from PubChem BioAssay.
Hits are enriched below; roughly 19% of the tested compounds scored in any of these assays.
TDP1 cell noCPT: qHTS for Inhibitors of human tyrosyl-DNA phosphodiesterase 1 (TDP1): qHTS in cells in absence of CPT; DT40 Tdp1-/- hTDP1 cells, no CPT, ATP luminescence, 48 h; Potency, µM (highest dose often 46.2 µM), actives largely listed as inhibitors; 15% of 420,000 active; AID 686978, 2013; further: nearly all actives have a fitted effect of over 55% in size
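Cells were dispensed at 400 per well, compounds added by pin tool, plates incubated ≥48 hr at 37 °C, then CellTiter-Glo added for 30 min at room temperature before luminescence reading. Line: DT40 Tdp1-/- complemented with hTDP1; camptothecin omitted.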
HT1080 IDH1KD tx: toxicity to HT-1080 IDH1 knockdown cells (counter line); HT-1080 IDH1 knockdown viability, ATP luminescence, 48 h; Potency, µM (titrated, usually from 46.1 µM), usual class: cytotoxic; 2% of 360,000 active
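After a 2 h attachment period, IDH1KD HT-1080 cells took pin-transferred compound for 48 h at 37 °C; ATP-based luminescence after 10 min room-temperature reagent incubation reported viability.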
KB-V1 MDR tox: kills drug-selected multidrug resistant KB-V1 cells; KB-V1 MDR cells viability, CellTiter-Glo, 72 h; Potency, µM (titrated, usually from 46.1 µM), most hits filed as cytotoxic; 3.4% of 400,000 active; AID 1347076; further: nearly all actives have a fitted effect of over 60% in size
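Readout: CellTiter-Glo luminescence, 10 min after addition. Cells: KB-V1 MDR subline, 72 h at 37 degrees C with compound. Analysis: corrected, normalized data fitted to concentration-effect curves.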
HT1080NT lethal: kills 2HG-producing HT-1080-NT fibrosarcoma cells. HT-1080-NT fibrosarcoma viability, CellTiter-Glo ATP luminescence, 48 h. Potency, µM (highest dose often 46.1 µM), usual class: cytotoxic. 1.6% of 360,000 active. AID 686970;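 further: NT is the 2HG producing partner of a matched IDH1 knockdown line; nearly all actives have a fitted effect of over 55% in size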
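750 cells/well, RPMI + 5% FBS; 2 h settle, compound pin-transfer, 48 h at 37 degrees C. CellTiter-Glo 10 min RT, luminescence. Normalized to DMSO and media-only wells.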
TDP1 cell CPT: growth inhibition of DT40 Tdp1-/-;hTDP1 cells with camptothecin (screen for TDP1 inhibitors); chicken DT40 Tdp1-/-;hTDP1 cells + 20 nM CPT, ATP luminescence, 48 h; Potency, µM (top dose mostly 46.2 µM), hits mostly inhibitors; 12% of 420,000 active; AID 686979; further: nearly all actives have a fitted effect of over 55% in size
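Chicken DT40 Tdp1-/- cells complemented with human TDP1, 400 cells/well, exposed to compounds plus 20 nM camptothecin for at least 48 h at 37 C; viability read as ATP content by CellTiter-Glo luminescence.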
KB-3-1 tox: KB-3-1 parental cell cytotoxicity; Potency, µM (series often up to 46.1 µM), actives largely listed as cytotoxic; 1.4% of 400,000 active; AID 1347075; KB-3-1 viability, CellTiter-Glo ATP luminescence, 72 h; further: nearly all actives have a fitted effect of over 60% in size
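Here the drug-naive KB-3-1 line serves as comparator for MDR sub-line selectivity; cells received compound titrations, 72 h at 37 °C, then CellTiter-Glo readout.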
Large screens that a line does not name were inactive; ! = not confirmed by another sample. The call rests on the fitted dose curve; in most records, active means well fitted curve in the direction sought with a large enough effect; inconclusive means small, poorly fitted or top-dose-only effect, or another doubt; inactive means no such curve, though single readings can be large; an effect the other way counts as inactive or inconclusive.

Cc1ccc(Cn2cc(C=O)c(-c3ccc(C)cc3)n2)cc1	TDP1 cell noCPT inconclusive, KB-V1 MDR tox 16.4µM, TDP1 cell CPT inconclusive
COc1ccccc1CCNCc1cccc(C(F)(F)F)c1	KB-V1 MDR tox inconclusive
CCOCC1(CCc2ccccc2)C(=O)NC(=S)NC1=O	none
CC1CCN2c3nc4ccccn4c(=O)c3CC3(C(=O)N(C)C(=O)N(C)C3=O)C2C1 (stereo not given)	KB-V1 MDR tox 7.3µM
N#CC1c2ccccc2-n2nncc2CN1S(=O)(=O)c1cc(Cl)cc(Cl)c1 (stereo not given)	none
Cc1cc(/C=C/c2ccnc3ccccc23)ccc1N(CCCl)CCCl	TDP1 cell noCPT 25.1µM, TDP1 cell CPT inconclusive, KB-3-1 tox inconclusive (no result: HT1080 IDH1KD tx, HT1080NT lethal)
CCCC(C)CC1(CCO)C(=O)NC(=S)NC1=O (stereo not given)	none
COc1ccc2cc(C(=O)C3CCCN(C4CCOCC4)C3)ccc2c1 (stereo not given)	TDP1 cell noCPT 13µM, TDP1 cell CPT 21µM
COc1cccc(C(=O)C2CCCN(Cc3cccc(C)n3)C2)c1 (stereo not given)	TDP1 cell noCPT 16µM, TDP1 cell CPT 18µM
NC(=O)c1ncn([C@@H]2O[C@H](CO)[C@@H](O)[C@H]2O)n1	TDP1 cell noCPT 1µM, TDP1 cell CPT 1.5µM (no result: HT1080 IDH1KD tx, HT1080NT lethal)
Cc1ccc(S(=O)(=O)N2CN3CCN(C3)C2)cc1	TDP1 cell noCPT inconclusive, TDP1 cell CPT 16.4µM
CCOC(=O)C(O)(c1ccc(NC(=S)NC(=O)c2ccc(Cl)cc2Cl)cc1)C(F)(F)F (stereo not given)	TDP1 cell noCPT 25.9µM, KB-V1 MDR tox inconclusive, TDP1 cell CPT inconclusive
CCCN1CCO[C@@H]2c3cc(O)ccc3OC[C@@H]21	none (no result: HT1080 IDH1KD tx, KB-V1 MDR tox, HT1080NT lethal, KB-3-1 tox)
C[C@]12CCC3C(CC[C@H]4[C@@H](O)[C@H](O)CC[C@]34C)C1CCC2=O (stereo not given in full)	TDP1 cell noCPT inconclusive
CC(C)OS(C)(=O)=O	none
O=c1[nH]c(=O)n(Cl)c(=O)n1Cl	none (no result: HT1080 IDH1KD tx, KB-V1 MDR tox, HT1080NT lethal, KB-3-1 tox)
CS(=O)(=O)OCC(O)C(O)COS(C)(=O)=O (stereo not given)	TDP1 cell noCPT 11µM, TDP1 cell CPT 13µM (no result: HT1080 IDH1KD tx, KB-V1 MDR tox, HT1080NT lethal, KB-3-1 tox)
CCCCC[C@H]1CCCCC[C@@H](O)C[C@H](O)[C@H](O)/C=C/C(=O)O1	TDP1 cell noCPT inconclusive, KB-V1 MDR tox inconclusive, TDP1 cell CPT inconclusive, KB-3-1 tox inconclusive
CC(=O)CC(c1ccccc1[N+](=O)[O-])c1c(O)c2ccccc2oc1=O (stereo not given)	KB-V1 MDR tox inconclusive
CN1C(=O)N(C)C(=O)C2(Cc3c(nc4ccccn4c3=O)N3CCc4ccccc4C32)C1=O (stereo not given)	TDP1 cell noCPT inconclusive, TDP1 cell CPT inconclusive
O=C1CN(O)C(c2ccccc2)=c2cc(Cl)ccc2=N1	none
COC(=O)C(O)(c1ccc(NC(=O)NC2CCCCC2)cc1)C(F)(F)F (stereo not given)	TDP1 cell noCPT inconclusive
CC(C)C[C@H](NC(=O)[C@H](Cc1ccccc1)NC(=O)CNC(=O)CNC(=O)[C@@H](N)Cc1ccc(O)cc1)C(=O)N[C@@H](CCCN=C(N)N)C(=O)N[C@@H](CCCCN)C(=O)N[C@@H](Cc1ccc(O)cc1)C(=O)N1CCC[C@H]1C(=O)N[C@@H](CCCCN)C(=O)O	none (no result: HT1080 IDH1KD tx, KB-V1 MDR tox, HT1080NT lethal, KB-3-1 tox)
Cc1ccccc1-c1ccc2n1Cc1cnnn1-c1ccccc1-2	TDP1 cell noCPT inconclusive, TDP1 cell CPT inconclusive
COc1cccc(C(=O)C2CCCN(Cc3ccon3)C2)c1 (stereo not given)	KB-3-1 tox inconclusive
COc1nc(N)nc2c1ncn2[C@@H]1O[C@H](CO)[C@@H](O)[C@@H]1O	TDP1 cell CPT inconclusive (no result: HT1080 IDH1KD tx, KB-V1 MDR tox, HT1080NT lethal, KB-3-1 tox)
C[C@H]1CCCC(=O)CCC/C=C/c2cc(O)cc(O)c2C(=O)O1	TDP1 cell noCPT inconclusive, KB-V1 MDR tox 16.4µM
CN1CCc2nc(SCc3ccccc3Br)c(C#N)cc2C1	TDP1 cell noCPT 18.4µM, KB-V1 MDR tox inconclusive, TDP1 cell CPT inconclusive
COc1ccc2c(c1)CCc1c(C(=O)Nc3c(C)nn(Cc4ccccc4C)c3C)noc1-2	TDP1 cell noCPT 10µM, TDP1 cell CPT 23µM (no result: HT1080 IDH1KD tx, HT1080NT lethal)
CC(C)NC1C2CCC(CC2)C1(O)c1ccc(Cl)c(Cl)c1 (stereo not given)	TDP1 cell noCPT inconclusive, HT1080 IDH1KD tx inconclusive, TDP1 cell CPT inconclusive
COc1cc(O)cc2c1C(=O)OC(C)CCCC(=O)CCC/C=C\2 (stereo not given)	TDP1 cell noCPT inconclusive, KB-V1 MDR tox inconclusive
ClCCN(CCCl)c1ccc(C=Cc2ccncn2)cc1	TDP1 cell noCPT 9.2µM, TDP1 cell CPT 6.51µM
COc1cccc(C(C(=O)NCc2ccco2)N(Cc2ccco2)C(=O)Cn2nnc3ccccc32)c1 (stereo not given)	TDP1 cell noCPT inconclusive, TDP1 cell CPT inconclusive
Nc1cccc(SC2CC(=O)N(c3ccc(Cl)cc3C(=O)c3ccccc3)C2=O)c1 (stereo not given)	TDP1 cell noCPT 21µM, KB-V1 MDR tox inconclusive, TDP1 cell CPT inconclusive, KB-3-1 tox inconclusive
CC1=CC2OC3CC4OC(=O)C=CC=CC(C(C)O)OCC(O)C(C)CC(=O)OCC2(CC1O)C4(C)C31CO1 (stereo not given)	TDP1 cell noCPT 0.021µM, KB-V1 MDR tox inconclusive, HT1080NT lethal 0.046µM, TDP1 cell CPT 0.013µM, KB-3-1 tox 0.0092µM (no result: HT1080 IDH1KD tx)
CCCn1c(C)c(C(=O)c2cccc3ccccc23)c2ccccc21	TDP1 cell noCPT 13.3µM, HT1080 IDH1KD tx inconclusive, KB-V1 MDR tox inconclusive, HT1080NT lethal inconclusive, TDP1 cell CPT 26.6µM!, KB-3-1 tox inconclusive
COC(=O)C1=C(c2ccc(OCc3ccccc3)cc2)C[C@@H]2CC[C@H]1N2C(=O)NCCc1ccc(F)cc1	TDP1 cell noCPT inconclusive, HT1080 IDH1KD tx inconclusive, KB-V1 MDR tox 16.4µM, TDP1 cell CPT 20.6µM, KB-3-1 tox inconclusive
C[C@H](NC(=O)[C@@H](N)Cc1ccc(O)cc1)C(=O)N[C@@H](Cc1ccccc1)C(=O)NCC(=O)N[C@@H](Cc1ccc(O)cc1)C(=O)N1CCC[C@H]1C(=O)N[C@@H](CO)C(N)=O	none (no result: HT1080 IDH1KD tx, KB-V1 MDR tox, HT1080NT lethal, KB-3-1 tox)
CCOC(=O)C(O)(c1ccc(NC(=O)Oc2ccccc2)cc1)C(F)(F)F (stereo not given)	TDP1 cell noCPT inconclusive
CC[C@H]1CN2CCc3cc(OC)c(OC)cc3C2C[C@@H]1C[C@H]1NCCc2cc(OC)c(OC)cc21 (stereo not given in full)	TDP1 cell noCPT 0.0082µM, HT1080 IDH1KD tx 0.052µM, KB-V1 MDR tox 2.1µM, HT1080NT lethal 0.052µM, TDP1 cell CPT 0.13µM, KB-3-1 tox 0.21µM
COc1c(C)cc(C(=O)C2CCCN(Cc3cccc(C)n3)C2)cc1C (stereo not given)	TDP1 cell noCPT 21µM, TDP1 cell CPT inconclusive
COC(=O)C1=C(c2ccccc2OCc2ccccc2)C[C@@H]2CC[C@H]1N2C(=O)NCc1ccc(N(C)C)cc1	TDP1 cell noCPT inconclusive, TDP1 cell CPT inconclusive
